Most compounds without a hit are left out; they make up all but 4.1% or so of the library.
hcDAF-12 act = activates DAF-12 receptor from parasite H. contortus; activation, % at 6.8 µM; HEK293 hcDAF-12 lit1-tk-luc reporter, luminescence; 0% DMSO, 100% Δ7-dafachronic acid; 370,000 tested, 1.4% active;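 active = activation above the mean of all tested compounds plus 3 SD, cut at about 5.5% in these data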
DAX1 inh-1 = inhibitors of DAX1 repression of SF-1 activated StAR promoter | inhibition, % at 6.8 µM | 370,000 tested, 1.1% active | HEK293T StAR-luciferase reporter, SF-1/DAX-1 repression relief;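 active = inhibition above the mean over all tested compounds plus 3 SD, cut at about 3.6% in these data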;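 also: higher inhibition means more luminescence from relief of DAX-1 repression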
DAX1 inh-2 = NR0B1 (DAX1) inhibition; P51843; HEK293 Gal4-DAX1 luciferase reporter, luminescence; inhibition, % at 6.75 µM; 340,000 tested, 0.99% active;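 active = inhibition above the mean over all tested compounds plus 3 SD, cut at about 4.2% in these data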;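 also: inhibition shows as a rise in luminescence from relieved DAX1 repression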
hgDAF12 agonist = hgDAF-12 agonism, primary luciferase screen. 370,000 tested, 1.8% active. AID 687014. activation, % at 6.8 µM. HEK293 GAL4-hgDAF12 UAS-luciferase reporter, agonist luminescence; normalized to butyrate control;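 active = activation above a cutoff set at the mean of all screened compounds plus 3 SD, cut at about 10% in these data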
ssDAF12 agonist = S. stercoralis DAF-12 activation, primary screen | HEK293 ssDAF-12/GRIP1 lit1-tk-luc reporter, luminescence; % of 3 µM dafachronic acid response | activation, % at 6.8 µM | 370,000 tested, 1% active;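 active = activation above the mean over all tested compounds plus 3 SD, cut at about 0.9% in these data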
hgDAF12 conf = confirmation of H. glycines DAF-12 agonists; shares compounds with hgDAF12 agonist; HEK293 GAL4-hgDAF12 luciferase reporter, agonist mode; percent of butyrate response; activation, % at 6.8 µM; 3,300 tested, 80% active;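 active = mean activation over triplicate wells above the hit cutoff derived from the earlier primary screen, cut at about 11% in these data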
LXRb DAF12 ctr = counter-screen for DAF-12 agonists: agonists of human LXR-beta. HEK293 Gal4-LXR luciferase reporter, 24 h. 3,300 tested, under 10 active. activation, % at 6.8 µM. AID 743051. shares compounds with hgDAF12 agonist;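 active = mean activation of the triplicate above a set limit carried over from the primary screen, none filed active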
Target sequence (P55055 whole entry, looked up, the tested form may be a part): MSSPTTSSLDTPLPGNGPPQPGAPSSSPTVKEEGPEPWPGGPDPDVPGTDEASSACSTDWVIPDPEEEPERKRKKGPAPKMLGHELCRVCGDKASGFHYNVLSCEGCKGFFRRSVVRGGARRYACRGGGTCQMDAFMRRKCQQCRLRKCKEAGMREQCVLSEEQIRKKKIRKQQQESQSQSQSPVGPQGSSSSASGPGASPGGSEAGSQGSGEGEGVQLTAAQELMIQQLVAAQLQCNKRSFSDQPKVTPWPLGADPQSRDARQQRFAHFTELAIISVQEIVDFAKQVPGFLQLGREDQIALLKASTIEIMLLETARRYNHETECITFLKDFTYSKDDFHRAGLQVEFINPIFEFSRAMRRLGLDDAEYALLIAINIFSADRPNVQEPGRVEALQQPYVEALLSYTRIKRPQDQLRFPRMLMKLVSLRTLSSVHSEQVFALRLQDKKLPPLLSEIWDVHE
Each line names hits and unclear results; the compound was inactive in the other large screens (follow-up assays come after a bar, where shown).

CCOc1ccc2nc(NC(=O)CS(=O)(=O)c3ccccc3)sc2c1	none
COC(C(=O)N/N=C(\C)c1ccc(O)cc1)c1ccccc1 (centres undefined)	hgDAF12 agonist 14 | hgDAF12 conf inactive | LXRb DAF12 ctr inactive
Cc1nc(NC(=O)COC(=O)C2CC3CCCC(C2)C3=O)c(Cl)cc1Cl (centres undefined)	none
COc1cccc(NC(=O)/C=C/c2ccccc2[N+](=O)[O-])c1	hgDAF12 agonist 16 | hgDAF12 conf 16 | LXRb DAF12 ctr inactive
COC(=O)c1ccc(OC)c(OC)c1Cl	none
O=C(Nc1ccc(N2CCCCC2)cc1)c1cncc(Br)c1	hgDAF12 agonist 15 | hgDAF12 conf 14 | LXRb DAF12 ctr inactive
O=C(NC(=S)Nc1ccc(N2CCOCC2)cc1)c1ccco1	hgDAF12 agonist 16.2 | hgDAF12 conf inactive | LXRb DAF12 ctr inactive
O=C(COc1ccccc1Cl)Nc1ccc2c(c1)OCO2	hcDAF-12 act 6.0, hgDAF12 agonist 13.4 | hgDAF12 conf 12.1 | LXRb DAF12 ctr inactive
O=C(c1ccc(Cl)s1)N1CCc2ccccc21	hcDAF-12 act 6.4, hgDAF12 agonist 14.9, ssDAF12 agonist 1.5 | hgDAF12 conf 17.6 | LXRb DAF12 ctr inactive
Cc1ccc(N2CCN(C(=O)c3cn(CC4CCCCC4)nn3)C(C)C2)cc1 (centres undefined)	DAX1 inh-1 4.3, hgDAF12 agonist 15, ssDAF12 agonist 1.0 | hgDAF12 conf 13 | LXRb DAF12 ctr inactive
O=C(N/N=C/c1ccccc1)c1[nH]ncc1Br	DAX1 inh-2 4.2, hgDAF12 agonist 15 | hgDAF12 conf 14 | LXRb DAF12 ctr inactive
Cc1nn2cc(-c3ccc(-c4ccccc4)cc3)nc2s1	hcDAF-12 act 5.7, hgDAF12 agonist 15 | hgDAF12 conf 16 | LXRb DAF12 ctr inactive
O=C1CCN(C(=O)c2ccc(Cl)cc2)N1	none
Oc1ccc(-c2csc(-c3cccnc3)n2)c(O)c1	hgDAF12 agonist 25.1 | hgDAF12 conf 19.7 | LXRb DAF12 ctr inactive
Cc1ccc(-n2c(=O)c3ccc(C(=O)NCc4ccco4)cc3n(Cc3ccccc3C#N)c2=O)cc1	none
Cc1cc(NC(=O)C(C)SCC(=O)Nc2cc(Cl)ccc2N2CCN(C)CC2)no1 (centres undefined)	none
CN1CC[C@@H]2C(=O)N3CCc4ccc(-c5ccc6c(c5)OCO6)cc4[C@@H]3C[C@@H]21	none
Cc1cc(OCC(=O)Nc2c(C(C)C)cccc2C(C)C)no1	hgDAF12 agonist 20 | hgDAF12 conf inactive | LXRb DAF12 ctr inactive
O=C1C(=O)N(CC2CCCO2)C(c2ccccc2[N+](=O)[O-])/C1=C(/O)c1ccccc1 (centres undefined)	none
COC(=O)c1ccccc1NC(=O)C1CCCC1	none
Cc1ccc2nc(C(C)(C)C)c(Cc3cccc(F)c3)n2c1	DAX1 inh-1 3.7, hgDAF12 agonist 16, ssDAF12 agonist 2.2 (no result: DAX1 inh-2) | hgDAF12 conf inactive | LXRb DAF12 ctr inactive
Cc1ccc(CSc2ccc(-c3ccco3)nn2)cc1	none
Cc1ccc(C2(C)NC(=O)N(CC(=O)Nc3ccc(-c4nc5ccc(C)cc5s4)cc3)C2=O)cc1 (centres undefined)	hgDAF12 agonist 24, ssDAF12 agonist 1.1 | hgDAF12 conf 12 | LXRb DAF12 ctr inactive
CC(C)CNC(=O)c1cccc(NC(=O)C(C)Oc2ccccc2)c1 (centres undefined)	none
O=C(Cc1cn(-c2ccccc2)nc1-c1ccccc1)N1CCCCC1	none
Cc1cc(/C=N/NC(=O)c2ccccc2F)c(C)n1-c1ccccc1	hgDAF12 agonist 14 | hgDAF12 conf 17 | LXRb DAF12 ctr inactive
O=S1(=O)CC(N2CCSCC2)CN1Cc1cn(Cc2ccc(Cl)cc2)nn1 (centres undefined)	none (no result: DAX1 inh-2)
Cc1cc(Br)ccc1OCC(=O)NC1CCCC1	none
OCC[C@H]1C[C@@H](O)[C@H](O)[C@@]2(OCc3ccccc32)O1	none
CCCCSc1nsc(NC(C)=O)n1	none
C=CCN1C(=O)[C@@H](CC(=O)NCCCOCCCC)[C@]2(C(=O)OC)CCCCC=C12	none (no result: DAX1 inh-2)
Nc1cc2nc[nH]c2cc1N	hcDAF-12 act 6.1, hgDAF12 agonist 14.8 | hgDAF12 conf inactive | LXRb DAF12 ctr inactive
COc1cccc(/C=C/C(=O)OCC(=O)c2c[nH]c3ccccc23)c1OC	none
O=C(Nc1ccc(N2CCCCC2)cc1)c1ccc(F)cc1F	hcDAF-12 act 5.7, DAX1 inh-1 3.6, hgDAF12 agonist 13 | hgDAF12 conf 17 | LXRb DAF12 ctr inactive
CC(=O)Oc1ccc2occ(C(=O)c3cccs3)c2c1	hgDAF12 agonist 14 | hgDAF12 conf 11 | LXRb DAF12 ctr inactive
CCOC(=O)N1CCN(C(=O)C[C@H]2C[C@@]3(C(=O)OC)C(=C[C@H](COCc4ccccc4)O[C@@H]3C)N(Cc3cccc4ccccc34)C2=O)CC1	none (no result: DAX1 inh-2)
O=C(OCc1ccccc1)N1CCC2CC1c1ccc(N3CCNCC3)cc12 (centres undefined)	hgDAF12 agonist 14 | hgDAF12 conf inactive | LXRb DAF12 ctr inactive
OC[C@@H]1CN(Cc2ccncc2)C[C@H](n2cnc3c(NC4CCCC4)ncnc32)O1	none (no result: DAX1 inh-2)
O=[N+]([O-])c1ccc2cn(C3OC(CO)C(O)C3O)nc2c1 (centres undefined)	none
O=C(CCSc1ccccn1)Nc1ccc(Br)cc1	hgDAF12 agonist 13.6, ssDAF12 agonist 1.1 | hgDAF12 conf 11.3 | LXRb DAF12 ctr inactive
COc1c(C)cccc1C(=O)Nc1ccc(N2CCOCC2)c(Cl)c1	hgDAF12 agonist 21 | hgDAF12 conf 15 | LXRb DAF12 ctr inactive
O=C(CSc1nnc(NC2CCCCC2)s1)Nc1ccc2c(c1)C(=O)c1ccccc1C2=O	DAX1 inh-2 12, hgDAF12 agonist 14 | hgDAF12 conf 14 | LXRb DAF12 ctr inactive
c1ccc(OCc2cc(-c3ccccc3)no2)cc1	hgDAF12 agonist 14.3 | hgDAF12 conf 12.0 | LXRb DAF12 ctr inactive
C/C(N)=C(/C#N)C(=O)CSc1nnc(-c2ccccc2Br)o1	DAX1 inh-1 3.8, hgDAF12 agonist 14 | hgDAF12 conf 17 | LXRb DAF12 ctr inactive
Cc1ccccc1NC(=O)c1nnn(-c2ccc3c(c2)OCCO3)c1N	none
O=C(COc1ccccc1)NC(=S)Nc1ccc2c(c1)Cc1ccccc1-2	none
Fc1ccccc1CSc1ccc(-c2ccco2)nn1	DAX1 inh-1 4.1, hgDAF12 agonist 16.5 | hgDAF12 conf 15.2 | LXRb DAF12 ctr inactive
N#CCC[C@@H]1CC[C@]2(CCCN(S(=O)(=O)C3CCCCC3)C2)O1	none (no result: DAX1 inh-2)
Nc1ccccc1-c1nc2ccccc2[nH]c1=O	none
O=C(Nc1ccc(N2CCCC2)cc1)c1ccc2ccccc2c1	hgDAF12 agonist 16 | hgDAF12 conf 12 | LXRb DAF12 ctr inactive
CCOc1ccc(-c2n[nH]c(C(=O)NN)c2C)cc1	hgDAF12 agonist 16 | hgDAF12 conf inactive | LXRb DAF12 ctr inactive
